Results from PubChem BioAssay.
“And” between values parts separate entries of the source, which are not always exact repeats. Equal values may be shown once. Records with an inconclusive call do not appear. The source made the active and inactive calls. Unless noted, the rule behind the calls is not given here.

How the values were obtained:
[1] = HTB85 osteosarcoma cell growth inhibition, synergistic combos for chromothripsis tumors, BGB or cisplatin IC20 combos (AID 1671453); settings: HTB85 osteosarcoma cells, drug combinations, stronger effect = higher value;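 note: cells exposed for 96 hours before readout; 0% = vehicle DMSO and 100% = high DMSO killing control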
[2] = CRL2098 osteosarcoma cell growth inhibition, synergistic combos for chromothripsis tumors, BGB or cisplatin IC20 combos (AID 1671454; in the data active = inhibition above about 80%;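 note: cells exposed for 96 h before readout; 0% = vehicle DMSO and 100% = killing by high DMSO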); settings: CRL2098 osteosarcoma cells, drug combinations, stronger effect = higher value
[3] = HD-MB03 medulloblastoma cell growth inhibition, synergistic combos for chromothripsis tumors, BGB or cisplatin IC20 combos (AID 1671455; in the data active = inhibition above about 83%;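 note: 0% = vehicle DMSO and 100% = high DMSO as cytotoxic control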); settings: HD-MB03 medulloblastoma cells, stronger effect = higher value
[4] = UWB1.289 ovarian carcinoma cell growth inhibition, synergistic combos for chromothripsis tumors, BGB or cisplatin combos (AID 1671456; in the data active = inhibition above about 80%;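 note: cells exposed to compound for four days; 0% = vehicle DMSO and 100% = killing by high DMSO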); settings: UWB1.289 ovarian carcinoma cells, stronger effect = higher value
[5] = LFS_MB_2R medulloblastoma cell growth inhibition, synergistic combos for chromothripsis tumors, cisplatin combos (AID 1671457; in the data active = inhibition above about 80%;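 note: cells exposed to compound for four days before readout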); settings: LFS_MB_2R medulloblastoma cells, stronger effect = higher value
[6] = MDA-MB-436 breast carcinoma cell growth inhibition, synergistic combos for chromothripsis tumors, BGB or cisplatin combos (AID 1671458); settings: MDA-MB-436 breast carcinoma growth inhibition, drug combinations, stronger effect = higher value;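 note: cells exposed for 96 hours; 0% = vehicle DMSO and 100% = killing by high DMSO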
[7] = UWB1.289_BRCA1 ovarian cancer growth, cell-based, BGB or cisplatin combinations (AID 1671459; in the data active = inhibition above about 80%); settings: UWB1.289 BRCA1 ovarian carcinoma, drug combinations, stronger effect = higher value
[8] = human astrocyte viability loss, single and combined drugs, cytotoxicity control for chromothriptic childhood tumor combination screen, cell-based, BGB or cisplatin IC20 combos (AID 1671460; in the data active = inhibition above about 80%;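 note: cells exposed to compounds for 96 hours before viability readout; 0% = vehicle and 100% = killing control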); settings: Human astrocytes, drug combinations, stronger effect = higher value
[9] = growth inhibition of BT084 medulloblastoma cells, cell-based, ICGC_MB145, cisplatin and BGB IC40 combos (AID 1671461; in the data active = inhibition above about 80%;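 note: cells exposed to drugs for 96 hours; 0% = vehicle DMSO and 100% = high DMSO full killing control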); settings: drug combinations, stronger effect = higher value
[10] = growth inhibition of RCMB18 medulloblastoma cells, cell-based, cisplatin and BGB IC40 combos (AID 1671462; in the data active = inhibition above about 80%;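 note: cells exposed to compound for four days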); settings: stronger effect = higher value
[11] = growth inhibition of CRL1545 osteosarcoma cells, cell-based, cisplatin and BGB IC20 combos (AID 1671464; in the data active = inhibition above about 80%;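 note: cells exposed to compound for 96 hours before readout; 0% = vehicle DMSO and 100% = high DMSO killing control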); settings: stronger effect = higher value
[12] = circadian clock period modulators, cell-based, LOPAC library, luminescence reporter (AID 2774); settings: circadian reporter cells, at 7 µM, actives lie on both sides;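 note: values are relative to mean of DMSO wells on each plate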
[13] = test system: Hepatitis C virus NS3 helicase; test: HCV NS3 helicase inhibitors, primary screen, biochemical, fluorescence polarization, LOPAC1280 library (AID 687035; in the data active = inhibition above about 37%); settings: Purified HCV NS3 helicase, Cy5-dT15 ssDNA binding fluorescence polarization; stronger effect = higher value; concentration not given here
[14] = Cy5 fluorescence quenching or enhancement artefacts, artefact control for HCV NS3 helicase inhibitor project, biochemical, LOPAC1280 (AID 687037); settings: Cy5-DNA-NS3h complex fluorescence interference counterscreen
[15] = sensitizers of A549 cells to miR-34 induction, primary screen, imaging, A549 dox-inducible miR-34, nuclei and caspase counts (AID 1347080;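 active = compounds whose cell count with miR-34 switched on is under 0.7 times the count with it off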); settings: A549 miR-34 inducible, Hoechst nuclei count, 48 h
[16] = viability rescue of complex I mutant cybrids, primary screen, cell-based, galactose medium, ATP luminescence (AID 1645843;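 active = z-score of at least 1.8 in each of two replicates, scored against plate mean and spread of sample wells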;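 note: positive z means more ATP and so rescue of galactose-driven cybrid death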); settings: complex I mutant cybrid cells, 72 h, stronger effect = higher value
[17] = target: ATP-dependent translocase ABCB1 (Homo sapiens) (UniProt P08183); test: MDR1 (ABCB1) efflux transporter inhibition, cell-based (AID 377; in the data active = fluorescence slope change above about 50%); settings: MDR1-expressing cells, fluorescent substrate accumulation slope; stronger effect = higher value; concentration not given here
[18] = hESC survival regulators, cell-based (AID 493140); settings: human embryonic stem cell survival screen; stronger effect = higher value;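 note: cells exposed to compounds for four days before counting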
[19] = liver-stage malaria parasite growth inhibition, primary screen, cell-based, HepG2, luciferase luminescence, HepG2 viability (AID 624349; in the data active = parasite load remaining mostly below about 12%, no sharp cut-off; inactive = mostly above about 10%;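 note: 100% = mean of DMSO negative control wells on the same plate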); settings: P. berghei liver stage in HepG2, luciferase luminescence, concentration not given here; parasite load remaining: stronger effect = lower value; viability: measured here: HepG2 viability without parasites
[20] = measured here: combination with cisplatin, at 0.5 µM
[21] = stronger effect = lower value, cell number ratio, induced over uninduced
[22] = measured here: relative caspase fold change +Dox/-Dox
[23] = measured here: total cells with miR-34 induction, stronger effect = lower value
[24] = measured here: total cells without miR-34 induction

ATP-dependent translocase ABCB1 (Homo sapiens), sequence (P08183 whole entry, looked up): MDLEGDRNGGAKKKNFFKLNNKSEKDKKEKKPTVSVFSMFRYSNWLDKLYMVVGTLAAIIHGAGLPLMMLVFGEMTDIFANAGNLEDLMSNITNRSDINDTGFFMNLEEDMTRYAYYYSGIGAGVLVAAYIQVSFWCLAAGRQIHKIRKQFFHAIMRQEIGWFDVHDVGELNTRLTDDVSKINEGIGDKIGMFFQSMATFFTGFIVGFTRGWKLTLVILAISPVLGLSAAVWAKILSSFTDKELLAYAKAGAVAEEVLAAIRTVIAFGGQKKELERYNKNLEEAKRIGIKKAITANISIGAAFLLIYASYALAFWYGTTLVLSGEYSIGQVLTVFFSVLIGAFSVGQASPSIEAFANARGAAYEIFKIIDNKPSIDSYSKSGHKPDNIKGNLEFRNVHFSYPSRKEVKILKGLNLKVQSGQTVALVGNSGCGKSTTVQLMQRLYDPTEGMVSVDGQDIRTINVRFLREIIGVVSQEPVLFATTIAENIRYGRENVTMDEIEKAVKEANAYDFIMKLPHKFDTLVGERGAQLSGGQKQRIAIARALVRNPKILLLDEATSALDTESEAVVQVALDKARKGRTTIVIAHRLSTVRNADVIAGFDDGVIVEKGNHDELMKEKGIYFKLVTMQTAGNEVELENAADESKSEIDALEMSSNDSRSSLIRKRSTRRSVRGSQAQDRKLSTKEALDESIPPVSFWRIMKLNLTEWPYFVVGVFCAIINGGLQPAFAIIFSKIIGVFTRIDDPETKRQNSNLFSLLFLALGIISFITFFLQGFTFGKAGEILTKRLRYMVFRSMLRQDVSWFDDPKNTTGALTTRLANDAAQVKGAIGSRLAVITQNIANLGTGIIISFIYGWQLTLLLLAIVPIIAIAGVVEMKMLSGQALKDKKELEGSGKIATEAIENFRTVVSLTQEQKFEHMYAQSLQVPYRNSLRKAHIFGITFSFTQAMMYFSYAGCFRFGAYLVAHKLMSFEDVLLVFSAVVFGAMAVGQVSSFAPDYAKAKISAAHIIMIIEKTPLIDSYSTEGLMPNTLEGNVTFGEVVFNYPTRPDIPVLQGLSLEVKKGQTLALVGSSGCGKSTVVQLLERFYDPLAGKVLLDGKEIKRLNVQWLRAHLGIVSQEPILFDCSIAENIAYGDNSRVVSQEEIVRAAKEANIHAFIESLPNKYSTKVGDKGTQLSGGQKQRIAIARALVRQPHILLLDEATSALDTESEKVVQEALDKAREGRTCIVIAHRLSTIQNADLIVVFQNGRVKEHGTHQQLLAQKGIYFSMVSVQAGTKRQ

Which inhibition ([1]; measured here: with BGB IC20, at 5 µM) does the source give for Cc1ccc(NC(=O)CCCCCC(=O)Nc2ccccc2N)cc1 here?
The inhibition was 31.2%.

And the inhibition ([1]; measured here: with cisplatin IC20, at 0.5 µM)?
Its inhibition is -26.9%.

And the inhibition ([1]; measured here: with cisplatin IC20, at 5 µM)?
Its inhibition is 33.8%.

What about the inhibition ([1]; single agent, at 5 µM) of the same compound?
Its inhibition is 12.7%.

And the inhibition ([2]; at 0.5 µM)?
The inhibition was -71% (inactive).

What about the inhibition ([2]; measured here: combination with BGB at IC20, at 0.5 µM) of the same compound?
The inhibition was -75.9%.

What about the inhibition ([2]; measured here: combination with cisplatin at IC20, at 0.5 µM) of the same compound?
The inhibition was -67.2%.

And the inhibition ([3]; at 0.5 µM)?
Its inhibition is -7.72% (inactive).

And the inhibition ([3]; measured here: combo with BGB at IC20, at 0.5 µM)?
The inhibition was 0.828%.

And the inhibition ([3]; measured here: combo with cisplatin at IC20, at 0.5 µM)?
The inhibition was -9.85%.

What about the inhibition ([4]; at 0.5 µM) of the same compound?
The inhibition was -13.2% (inactive).

And the inhibition ([4]; measured here: inhibition with BGB combination, at 0.05 µM)?
The inhibition was -44.6%.

And the inhibition ([4]; measured here: inhibition with cisplatin combination, at 0.05 µM)?
Its inhibition is -27.1%.

What about the inhibition ([5]; at 0.5 µM) of the same compound?
Its inhibition is -23.5% (inactive).

And the inhibition [5, 20]?
Its inhibition is -17.5%.

What about the inhibition ([5]; measured here: combination with cisplatin, at 5 µM) of the same compound?
The inhibition was 50.2%.

And the inhibition ([6]; at 0.5 µM)?
The inhibition was -27.5% (inactive).

What about the inhibition ([6]; measured here: BGB combination, at 0.5 µM) of the same compound?
Its inhibition is -25.9%.

And the inhibition ([6]; measured here: BGB combination, at 5 µM)?
Its inhibition is -14.6%.

What about the inhibition ([6]; measured here: cisplatin combination, at 0.5 µM) of the same compound?
Its inhibition is -44.2%.

And the inhibition ([6]; measured here: cisplatin combination, at 5 µM)?
Its inhibition is 15.1%.

What about the inhibition ([7]; BGB combination, concentration series, at 5 µM) of the same compound?
Its inhibition is 23.3%.

And the inhibition ([7]; at 0.5 µM)?
The inhibition was -23.2% (inactive).

And the inhibition ([7]; cisplatin combination, concentration series, at 5 µM)?
The inhibition was 51.6%.

What about the inhibition ([8]; at 0.5 µM) of the same compound?
Its inhibition is -11.1% (inactive).

What about the inhibition ([8]; measured here: combo with BGB IC20, at 0.5 µM) of the same compound?
The inhibition was -7.99%.

And the inhibition ([8]; measured here: combo with cisplatin IC20, at 0.5 µM)?
Its inhibition is -17.6%.

What about the inhibition ([9]; at 0.5 µM) of the same compound?
Its inhibition is -11.1% (inactive).

What about the inhibition ([9]; cisplatin combination, at 0.5 µM) of the same compound?
The inhibition was 8.17%.

And the inhibition ([9]; cisplatin combination, at 5 µM)?
Its inhibition is 68.8%.

What about the inhibition ([9]; measured here: BGB IC40 combination 0.05 uM, at 0.05 µM) of the same compound?
The inhibition was -52.4%.

And the inhibition ([9]; single agent, at 5 µM)?
Its inhibition is 25.1%.

What about the inhibition ([10]; at 0.5 µM) of the same compound?
Its inhibition is 6.99% (inactive).

And the inhibition ([10]; cisplatin combo, at 5 µM)?
Its inhibition is 67.3%.

And the inhibition ([10]; measured here: BGB IC40 combination, at 0.05 µM)?
The inhibition was -18.3%.

What about the inhibition [10, 20] of the same compound?
The inhibition was 0.344%.

What about the inhibition ([10]; single agent, at 5 µM) of the same compound?
The inhibition was 35.9%.

And the inhibition ([11]; at 0.5 µM)?
Its inhibition is 6.85% (inactive).

And the inhibition ([11]; measured here: with BGB IC20 combination, at 0.5 µM)?
The inhibition was 21.7%.

What about the inhibition ([11]; measured here: with cisplatin IC20 combination, at 0.5 µM) of the same compound?
The inhibition was -2.22%.

And the inhibition ([11]; single agent, at 0.05 µM)?
Its inhibition is -29%.

What about the inhibition ([11]; single agent, at 5 µM) of the same compound?
Its inhibition is 60.5%.

For NC(N)=N[C@@H](CCC(=O)O)C(=O)O, which period change [12] is on record?
The period change was 0.01 h (inactive).

What about the inhibition [13] of the same compound?
The inhibition was -3% (inactive).

And the fluorescence ratio (interference) [14]?
Its fluorescence ratio (interference) is 1 (inactive).

What about the fold change [15, 21] of the same compound?
Its fold change is 0.954 (inactive) and 0.929 (inactive).

What about the fold change [15, 22] of the same compound?
Its fold change is 1.36 and 1.31.

What about the cell count [15, 23] of the same compound?
The cell count was 9760 and 6110.

And the cell count [15, 24]?
The cell count was 10200 and 6580.

What about the z-score [16] of the same compound?
The z-score was 0.175 (inactive).

Which results are given for O=C(O)CCC(=O)N1CCCC1C(=O)O (stereo unspecified)?
period change [12]: -0.225 h (inactive); inhibition [13]: -2% (inactive); fluorescence ratio (interference) [14]: 1 (inactive); fold change [15, 21]: 0.97 (inactive); fold change [15, 22]: 1.16; cell count [15, 23]: 9450; cell count [15, 24]: 9740; z-score [16]: 0.565 (inactive)

For Cc1n[nH]c(=O)[nH]c1=O, which fluorescence slope change [17] is on record?
The fluorescence slope change was 50.5% (active).

What about the survival [18] of the same compound?
Its survival is 3.58 (inactive).

What about the parasite load remaining [19] of the same compound?
Its parasite load remaining is 54.2% (inactive) and 83.7% (inactive).

What about the viability [19] of the same compound?
The viability was 111% and 75.4%.

And the fold change [15, 21]?
Its fold change is 0.871 (inactive).

And the fold change [15, 22]?
The fold change was 1.41.

What about the cell count [15, 23] of the same compound?
Its cell count is 8710.

And the cell count [15, 24]?
Its cell count is 10000.

With CCCCC[C@H](O)/C=C/[C@@H]1[C@@H](CCCCCCC(=O)O)[C@@H](O)C[C@H]1O as the compound, how does the survival [18] read?
The survival was 96.8 (inactive).

What about the fold change [15, 21] of the same compound?
The fold change was 0.91 (inactive) and 0.991 (inactive).

What about the fold change [15, 22] of the same compound?
The fold change was 1.19 and 1.15.

What about the cell count [15, 23] of the same compound?
Its cell count is 5960 and 6030.

What about the cell count [15, 24] of the same compound?
The cell count was 6550 and 6090.

With CCCCCC(=O)/C=C/[C@H]1[C@H](O)CC(=O)[C@@H]1C/C=C\CCCC(=O)O as the compound, how does the survival [18] read?
Its survival is 92.3 (inactive).

What about the fold change [15, 21] of the same compound?
The fold change was 0.973 (inactive).

And the fold change [15, 22]?
The fold change was 1.18.

What about the cell count [15, 23] of the same compound?
The cell count was 6130.

What about the cell count [15, 24] of the same compound?
The cell count was 6300.

With CCCCC[C@H](O)/C=C/[C@@H]1[C@@H](C/C=C\CCCC(=O)O)[C@H]2CO[C@@H]1C2 as the compound, how does the survival [18] read?
The survival was 104 (inactive).

What about the fold change [15, 21] of the same compound?
The fold change was 0.992 (inactive).

And the fold change [15, 22]?
The fold change was 1.22.

What about the cell count [15, 23] of the same compound?
Its cell count is 5990.

And the cell count [15, 24]?
Its cell count is 6040.

With CCCCCCCCCCCCCCCC(=O)C1=C(O)C(CO)OC1=O (stereo unspecified) as the compound, how does the survival [18] read?
The survival was 98.2 (inactive).

And the fold change [15, 21]?
The fold change was 0.877 (inactive).

What about the fold change [15, 22] of the same compound?
The fold change was 0.963.

And the cell count [15, 23]?
Its cell count is 5220.

And the cell count [15, 24]?
The cell count was 5960.
